PfHsp90 yeast 2 – reduces growth (ATP signal) of yeast expressing P. falciparum Hsp90 | S. cerevisiae expressing PfHsp90, BacTiter-Glo ATP, 48 h; yeast lacking PDR1 and PDR3 efflux regulators | inhibition, % at 9.4 µM | 0.32% of 310,000 active;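 active = every replicate shows inhibition above about 80%, whatever the replicate mean, limit read from the data; inconclusive = mean inhibition reaches the set limit but some replicate falls short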
esBAF inh – blocks esBAF chromatin remodeling in mouse ES cells. Bmi1-luciferase knock-in reporter, 24 h; 100% = twice the neutral-well signal. reporter increase, % at 12.5 µM. 2% of 350,000 active. AID 602393; in the data active = activation above about 40%; inconclusive = no clear call, values can overlap the other calls;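 note: a rise in the Bmi1 reporter signal indicates esBAF inhibition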
Glyco luc inh – N-linked glycosylation inhibition; D54 ERlucT glycosylation luciferase reporter, 24 h; percent of 100 nM tunicamycin response; reporter increase, % at 12.5 µM; 0.23% of 360,000 active;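 active = mean luciferase reporter signal, scaled so untreated is 0 and the glycosylation-blocking control 100, at or above a set limit in every replicate; inconclusive = mean reaches the limit but not every replicate does; inactive = mean below the limit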;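 note: luciferase carries N-glycosylation sites so blocking glycosylation raises the light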
Vif inh – blocks HIV Vif function; AID 602346; inhibition, % at 7.49 µM; HEK293T cells, Vif self-association by quenched fluorescence, imaging, 24 h; 0.35% of 340,000 active; in the data active = inhibition above about 50%, passing the limit was not always enough; inconclusive = no clear call, values can overlap the other calls; inactive = below about 31%
Wnt act – activates Wnt/beta-catenin signaling in a reporter cell assay; activator, plate reader; activation, % at 9.35 µM; 1.2% of 300,000 active; AID 743398; in the data active = activation above about 30%, passing the limit was not always enough; inconclusive = no clear call, values can overlap the other calls
MITF act – increases MITF-driven TRPM1 promoter luciferase signal | activation, % at 12.5 µM | SK-MEL-5 TRPM1-promoter luciferase, 24 h; % of positive control, neutral wells = 0 | 0.75% of 300,000 active;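 active = mean activation of at least 80% with every replicate also reaching 80%; inconclusive = mean reaches 80% but some replicate falls short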
Each line names hits and unclear results; the compound was inactive in the other large screens. A selection: hits, their analogues and other compounds. The true share with any hit is near 3%.

COc1cc(OC)cc(-c2noc([C@@H]3O[C@H](CO)[C@H](O)[C@H](O)[C@H]3O)n2)c1	none (no result: PfHsp90 yeast 2, MITF act)
Cc1ccccc1-c1nc2ccccc2o1	none
O=C(Nc1nccs1)c1cc2c(s1)-c1ccccc1OC2	esBAF inh 103.2, Wnt act inconclusive
COc1ccc(OC)c(NC(=O)c2nc(-c3ccccc3)oc2C)c1	Vif inh 114
Cc1c(Cl)cccc1N1C(=O)CC(N(O)c2ccccc2)C1=O (stereo not drawn)	esBAF inh 60 (no result: PfHsp90 yeast 2, Wnt act, MITF act)
COc1ccc(-c2ccc3c(c2)O[C@H](CN(C)Cc2cccnc2)[C@@H](C)CN([C@@H](C)CO)S3(=O)=O)cc1	none (no result: PfHsp90 yeast 2, Glyco luc inh, Vif inh, Wnt act, MITF act)
COc1cccc(NC(=O)Nc2ccc(Br)cn2)c1	esBAF inh 47.4, MITF act 106.2
CCCCCn1c(N)c(-c2nc3ccccc3o2)c2c([N+](=O)[O-])nn(CC)c(=O)c21	none (no result: esBAF inh)
Cc1ccccc1Nc1nc(N)c2ccccc2n1	Wnt act 40
O=C(c1cc(-c2ccccc2Cl)on1)N1CCN(C(=O)c2ccco2)CC1	none (no result: Vif inh, Wnt act)
C[C@@H]1CN([C@H](C)CO)C(=O)c2cc(NC(=O)Nc3cccc4ccccc34)ccc2O[C@@H](C)CCCCO[C@@H]1CN(C)C(=O)c1ccccc1	none (no result: PfHsp90 yeast 2, Glyco luc inh, Vif inh, Wnt act, MITF act)
O=C(OC1CCCCC1)c1ccc(NC(=O)c2ccco2)cc1	esBAF inh 60
COC(=O)c1ccc2c(c1)c(C#Cc1ccccc1)c(-c1ccccc1)n2C	esBAF inh 47.2
CC(C)=CCc1c2c(c3occ(-c4ccc(O)c(O)c4)c(=O)c3c1O)C=CC(C)(C)O2	PfHsp90 yeast 2 102
O=[N+]([O-])c1ccccc1C=NN1CCCCCC1	esBAF inh 47 (no result: PfHsp90 yeast 2)
COC(=O)c1cc(-c2ccc(OC)cc2)n[nH]1	esBAF inh inconclusive, MITF act 91.4 (no result: PfHsp90 yeast 2)
CC(=O)c1ccc(N/C=C\C(=O)c2ccc(C)cc2)cc1	Wnt act 65.7, MITF act 93.1 (no result: esBAF inh)
CN1CCC(OC(c2ccccc2)c2ccc(Cl)cc2)C1 (stereo not drawn)	none (no result: PfHsp90 yeast 2)
Cc1ccc(C(=O)NCC(=O)N2CCN(S(=O)(=O)c3cccs3)CC2)s1	none
O=C(c1ccccc1F)N1C[C@@H]2[C@H](c3ccccc31)[C@@H](CO)N2C(=O)C1CCCC1	none (no result: PfHsp90 yeast 2, Glyco luc inh, Vif inh, Wnt act, MITF act)
O=C(Nc1cccc(-n2cnnn2)c1)c1cc(Cl)ccc1Cl	Glyco luc inh 34
Clc1ccc(N2CCN(c3cnc4ccccc4n3)CC2)cc1	esBAF inh 45 (no result: Wnt act)
COc1ccc(CCN2C(=O)CC(N3CCN(c4ccccn4)CC3)C2=O)cc1OC (stereo not drawn)	none (no result: Vif inh)
COc1cc(/C=C/C(=O)OCC(=O)Nc2ccc(S(N)(=O)=O)cc2)ccc1O	none
COc1cc(NC(=O)Nc2ccc3c(c2)OCO3)cc(OC)c1OC	none (no result: PfHsp90 yeast 2)
O=C(CNC(=O)OCc1ccccc1)NCC(=O)N1CCCC1C(=O)OCc1ccccc1 (stereo not drawn)	none (no result: esBAF inh, Wnt act)
O=C(Nc1ccc(OC(=O)c2ccco2)cc1)c1ccco1	none (no result: MITF act)
COc1cccc(NC(=S)N/N=C2\CC3CCC2(C)C3(C)C)c1 (stereo not drawn)	esBAF inh 54
COc1cccc(NC(=S)N2CCC(NC(=O)C3CCCCC3)CC2)c1	none
O=C(Nc1ccc(-c2nc3ncccc3o2)cc1)c1ccco1	MITF act 104 (no result: esBAF inh)
COc1cc(N(C)C)ccc1C=c1c2ccccc2n2c1cc(-c1ccccc1)[n+]2C	PfHsp90 yeast 2 104 (no result: esBAF inh, MITF act)
O=C(COC(=O)c1ccco1)NCc1ccc(Cl)cc1Cl	none
CC(C)Cc1cc(C(=O)Nc2cccnc2)no1	esBAF inh 57 (no result: MITF act)
COc1cc2c(cc1OC)C(COc1ccc(F)cc1)N(C(=O)c1ccco1)CC2 (stereo not drawn)	none (no result: Vif inh, Wnt act)
Nc1nc(Nc2ccccc2)nc2ccccc12	Wnt act 41 (no result: PfHsp90 yeast 2, MITF act)
Cc1ccc(-c2nc(N)n(C(=O)c3cccnc3)n2)cc1	esBAF inh 43.4 (no result: PfHsp90 yeast 2, MITF act)
O=C1CC(N(O)C2CC(=O)N(Cc3ccccc3)C2=O)C(=O)N1Cc1ccccc1 (stereo not drawn)	none
CCCC#Cc1ccc2c(c1)O[C@H](CN(C)CC1CCOCC1)[C@H](C)CN([C@H](C)CO)S2(=O)=O	none (no result: PfHsp90 yeast 2, Glyco luc inh, Vif inh, Wnt act, MITF act)
CS(=O)(=O)N1CCc2cc(C(=O)OCC(=O)c3ccccc3)ccc21	esBAF inh 51 (no result: Vif inh, Wnt act)
COc1ccc(-c2csc(Nc3ncccc3C)n2)cc1	none (no result: Wnt act)
CCOC(=O)C(C)(C)Sc1ncnc2nc[nH]c12	none (no result: Wnt act)
